Ba/F3 V617F tox: reduced viability of JAK2V617F-dependent Ba/F3 cells, primary screen, JAK2V617F inhibitor project, cell-based, Ba/F3 EpoR-JAK2V617F, luminescence; inhibition, % at 5.6 µM; ATP luminescence; actives 1.1% (n = 220,000);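 active = inhibition above the campaign mean plus 3 SD over all tested compounds, cut at about 24% in these data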;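 note: cytokine-independent growth of Ba/F3 cells driven by EpoR plus mutant JAK2; 0% = DMSO-treated cells and 100% = JAK inhibitor I control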
IEC-6 cytotox: cytotoxicity in IEC-6 intestinal epithelial cells, primary screen, cytotoxicity control for KLF5 inhibitor project, cell-based, luminescence; IEC-6 cytotoxicity, luminescence viability; inhibition, % at 5 µM; actives 0.78% (n = 290,000); AID 1825, 2009; in the data active = inhibition above about 22%;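 note: 0% = plate median of test compound wells and 100% = cytotoxic reference compound wells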
BaF3 parental: parental Ba/F3 cell viability inhibition, counter-screen for JAK2V617F inhibitor project, murine pro-B, CellTiter-Glo luminescence | CellTiter-Glo ATP luminescence | inhibition, % at 5.6 µM | actives 1.1% (n = 220,000) | AID 1486, 2009;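 active = inhibition above a per-campaign cutoff, the mean inhibition of all tested compounds plus 3 SD, cut at about 27% in these data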;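 note: 0% = DMSO wells and 100% = JAK Inhibitor I control wells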
KLF5 inhibitor: KLF5 expression inhibitors, primary screen, DLD-1 cells, luminescence | DLD-1 KLF5 promoter-luciferase reporter | inhibition, % at 5 µM | actives 0.23% (n = 290,000) | AID 1700, 2009;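 active = inhibition above a per-plate limit of that plate's mean compound inhibition plus 3 SD, cut at about 60% in these data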;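 note: 0% = DMSO wells and 100% = LY294002 at 200 µM; higher means less KLF5 promoter-driven luciferase light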
APP transl inh: inhibitors of APP translation via 5'UTR reporter, primary screen, APP 5'UTR luciferase, SH-SY5Y cells; SH-SY5Y APP 5'UTR-luciferase reporter, luminescence; inhibition, % at 2 µM; actives 0.82% (n = 190,000);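 active = inhibition above a set limit, derived from the sample mean plus 3 SD, cut at about 45% in these data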
Starred values were filed as active, the others as inactive; / = not tested or not shown. Shown are actives, neighbours in structure and some others; about 1.9% of the full set was active somewhere.

SMILES	Ba/F3 V617F tox	IEC-6 cytotox	BaF3 parental	KLF5 inhibitor	APP transl inh
C[n+]1ccccc1N1CCN(c2ccccc2Cl)CC1	56*	-5	62*	-10	14
COc1ccc(C)cc1NC(=O)C(=O)NCc1ccncc1	-2	2	96*	-6	-11
CCCCn1c(NC(C)=O)c(C#N)c2nc3ccccc3nc21	0	2	5	9	52*
Cc1cc(C)c(S(=O)(=O)NCc2ccncc2)c(C)c1	24*	6	34*	1	12
CCCCN(CCCC)C(=O)c1cc2ccccc2c(=O)o1	19	-6	37*	12	26
Cc1cccc(N2CCN(C(=O)C3CCN(c4nnc(-n5cccc5)s4)CC3)CC2C)c1 (centres undefined)	6	2	45*	-3	15
O=C(CCn1nnc2ccccc21)NNC(=O)C1CCCCC1	-3	2	5	-28	5
Cc1ccccc1-c1nc(CN2CCC(C(=O)NCCCN3CCCC3)CC2)c(C)o1	2	0	8	19	-1
COc1cc(/C=C2/SC(=S)N(CC(=O)NC(C)(C)C)C2=O)cc(OC)c1OC	2	-1	5	-22	4
C=C(C)COc1ccc(-c2[nH]ncc2-c2ccc(Br)cc2)c(O)c1	10	5	4	23	79*
CC(C)N(CC(N)=O)C(=O)c1sc2cc(F)ccc2c1Cl	0	2	9	-26	-33
N#Cc1nc(-c2ccco2)oc1NCc1ccccc1Cl	-4	-9	0	-4	/
N#C/C(=N\Nc1ccc(Cl)cc1)C(=O)c1ccccc1	2	11	11	-6	-1
COc1ccccc1-c1noc(-c2ccccc2C(=O)NCC2CCCO2)n1 (centres undefined)	/	3	/	-15	/
CC(=O)Nc1cc[n+](C(C)C(=O)c2ccccc2)cc1 (centres undefined)	/	-2	/	1	/
CC1CCC(C(C)C)C(OC(=O)CSc2nccc(=O)[nH]2)C1 (centres undefined)	2	2	3	-8	-15
O=C(Nc1ccc(F)cc1F)Nc1ccc(F)cc1F	18	-1	56*	-69	-45
COc1cc2c(cc1OC)C(c1cccc(Br)c1)CC(=O)N2 (centres undefined)	/	2	/	-36	/
O=C(CSc1ncnc2nc[nH]c12)Nc1nnc(SCc2ccc(Cl)c(Cl)c2)s1	5	5	28*	7	-21
COc1cccc(C(=O)C2=NN(C(C)=O)CC2c2ccco2)c1 (centres undefined)	-5	4	38*	-48	-3
CCCC(=O)N=C1SC2CS(=O)(=O)CC2N1c1ccc(-c2nc3ccc(C)cc3s2)cc1 (centres undefined)	-2	-2	5	-108	-125
c1ccc(-c2noc(-c3ccc4c(c3)OCO4)n2)nc1	26*	8	28*	-35	30
CCN1CCN(CCCN(Cc2ccco2)C(=S)Nc2ccc(Cl)cc2)CC1	36*	-2	29*	-6	-14
Cc1cccc(COC(=O)Nc2ccc(NC(=O)c3ccccc3Cl)cc2)c1	/	4	/	-7	/
CC(=NCCCn1ccnc1)c1c(-c2ccccc2)[nH]n(-c2nc3ccccc3s2)c1=O	-4	-1	0	-16	10
SMILES	Ba/F3 V617F tox	IEC-6 cytotox	BaF3 parental	KLF5 inhibitor	APP transl inh
Cc1ccc(NC(=O)N2CCCc3ccccc32)cc1	-3	-4	0	-26	-15
CC1Cc2ccccc2N1C1=NS(=O)(=O)c2ccccc21 (centres undefined)	-4	4	5	-17	-15
Cc1occc1C(=O)N/N=C/c1c(O)ccc2ccccc12	/	18	/	57	/
O=C(CC12CC3CC(CC(C3)C1)C2)NCC(=O)N1CCCC1	-4	0	2	-19	-28
S=c1sc2c(Cl)ncnc2n1-c1ccccc1	0	7	0	-26	65*
Cc1ccc2c(c1)C=CC(C#N)N2C(=O)c1ccccc1 (centres undefined)	78*	40*	36*	45	94*
COc1ccc(NC(=O)c2oc3ccccc3c2NC(=O)c2ccco2)cc1	-2	-5	35*	-19	6
O=C1CC(c2cc(F)ccc2F)c2cc3c(cc2N1)CCC3 (centres undefined)	3	17	2	-21	84*

Source: PubChem BioAssay (several laboratories)
